Out of some 290,000 compounds screened, about 11,000 (3.8%) were called active. The entries come from a sample that favours actives as a whole. Unmarked numbers belong to inactive results.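 Rule for the calls: active = mean replicate inhibition above about 79%, with every replicate also reaching it (limit read from the data); inconclusive = only one of the two criteria met; inactive = mean below limit and not every replicate reaching it.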

Chain of FAD-linked sulfhydryl oxidase ALR (Homo sapiens) (P55789 whole entry, looked up): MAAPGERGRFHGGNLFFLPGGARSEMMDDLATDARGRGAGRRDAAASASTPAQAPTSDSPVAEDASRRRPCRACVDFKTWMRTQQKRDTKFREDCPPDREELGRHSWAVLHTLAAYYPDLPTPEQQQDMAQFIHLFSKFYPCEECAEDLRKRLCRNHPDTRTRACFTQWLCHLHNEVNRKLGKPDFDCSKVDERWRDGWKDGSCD

This experiment concerns the target FAD-linked sulfhydryl oxidase ALR (Homo sapiens) (UniProt P55789). The experiment can be described thus: inhibitors of human ALR sulfhydryl oxidase, primary screen, biochemical, H2O2 detection, HRP-luminol luminescence, single point (AID 485317). The conditions noted are these: purified ALR, DTT oxidation, hits give high values, concentration not given here.
`O=C(NNC(=O)c1ccc(Cl)nc1)c1ccc(Br)cc1`: the inhibition was -1.29%.
For the molecule `CCOc1ccc(NS(=O)(=O)c2ccc(Cl)c(C(=O)N(C)Cc3cccnc3)c2)cc1`, the inhibition was -9.87%.
Consider `CCOC(=O)Cc1csc(NC(=O)CSc2nnc(-c3cccnc3)n2Cc2ccco2)n1`, for which the inhibition was -5.11%.
`COc1cccc(NC(=O)CCc2nnc3ccc(N4CCC(C)CC4)nn23)c1`: the inhibition is -1.49%.
Next, `CN(C)c1ccc(-n2cccc2/C=C2/SC(=Nc3ccc(F)cc3)NC2=O)cc1`: -13.8%; `NC(=O)c1c(Nc2nc3c(F)cccc3s2)sc2c1CCCC2`: 87.1% (active).
As to `c1ccc(Nc2n[nH]nc2-c2ccccc2)cc1`, the inhibition was 100% (active).
As to `CSc1nc(C)cc(SC(C(C)=O)C(=O)Nc2ccccc2)n1` (centres undefined), the inhibition was 92.7% (active).
For `CC(C)c1ccc(NC(=O)NC2CCCCC2)cc1` the value was -0.723%; for `COc1ccccc1-c1nnc2n1N=C(c1ccc(OC(F)F)c(OCC3CC3)c1)CS2`, 0.875%; for `CC(=O)NCCNC(=O)c1cc(-c2cccc3ccccc23)nc2ccccc12`, -1.4%.
On to `Cn1cc(CCC(=O)N2CCCC(C(=O)c3ccc(C(C)(C)C)cc3)C2)cn1` (centres undefined), for which the inhibition was -21%.
As for `Cc1cc(NC(=O)CSc2ncc(C(F)(F)F)cc2Cl)no1`, the inhibition is -1.5%.
Next, `Cc1ccc(CNC(=O)c2cccc3c2C(=O)c2ccc(N4CCC(C)CC4)cc2S3(=O)=O)cc1`: 3.52%; `c1ccc2c(CNn3cnnc3)cccc2c1`: -6.4%; `CC(=O)NC1CC2CCCC(C1)N2CC(=O)Nc1ccccc1` (centres undefined): -9.69%.
Next, `Cc1nonc1C(=O)N/N=C/c1ccc(O)cc1`: 99.2% (active); `COC(=O)c1cccc(C(=O)N2CCC(CCC(=O)NCc3ccc(F)cc3)CC2)c1`: -3.28%; `Nc1nnnn1CC(=O)N/N=C/c1ccc(-c2cccc(Cl)c2)o1`: -10.4%.
For `CCn1c(COc2ccccc2)nnc1SCC(=O)Nc1ccc2c(c1)OCCO2` the value was -3.91%.
In the case of `COc1cc(SC#N)ccc1N=Cc1c(C)[nH]n(-c2ccc(C)cc2)c1=O`, the inhibition was 99.6% (active).
For `CCn1c(=S)[nH]c2cc(S(=O)(=O)N3CCOCC3)ccc21`, the inhibition is 67.1%.
For the molecule `COc1ccc(NC(=O)CSc2nc3ccccc3c(=O)n2C)cc1`, the inhibition is -13.7%.
For `O=C(NCc1cccc(Cl)c1)C1CCC(=O)N(C2CC2)C1` (centres undefined) the value was -4.45%; for `CC1=CC(C)(C)Nc2ccc(OC(=O)C(Cc3ccccc3)N3C(=O)C4CCCCC4C3=O)cc21` (centres undefined), -22.1%; for `COc1cc(C(=S)NC2CCCCC2)ccc1O`, 98.5% (active).
Consider `O=C(OCC(=O)N1CCc2ccccc21)c1ccc([N+](=O)[O-])cc1`, for which the inhibition was -3.86%.
Next, `Clc1ccccc1SCc1nc2ccccc2[nH]1`: -0.577%; `Cc1ccccc1N1CC(C(=O)Nc2ccc(S(=O)(=O)N3CCCC3)cc2)CC1=O` (centres undefined): -9.58%.
Next, `Cc1ccsc1-c1nc(CSCC(=O)NCCN2CCCC2)c(C)o1`: 97.8% (active); `COc1ccc(Oc2cn[nH]c2-c2ccc(OC)cc2O)cc1`: 97.1% (active); `O=C(NN=Cc1ccc(N2CCOCC2)cc1)c1cc2ccccc2cc1O`: 11.6%.
For the molecule `O=C(CNC(=O)c1cccnc1)N/N=C/c1cc(Br)c(O)c(Br)c1`, the inhibition was 43.1%.
Take `CCOc1ccc(C(C)=O)cc1COC(=O)CNC(=O)c1cccs1`: the inhibition was -1.95%.
Consider `O=C(NCC(=O)N1CCCC(C(F)(F)F)C1)c1ccccc1F` (centres undefined), for which the inhibition was -7.32%.
Consider `CC(OC(=O)c1ccccc1NCCO)C(=O)Nc1ccnn1C(C)C` (centres undefined), for which the inhibition was -3.31%.
For the molecule `COC(OC)c1ccnc(SCc2ccccc2Cl)n1`, the inhibition was -8.94%.
For `Cc1ccc(S(=O)(=O)N2CCN(C(=O)c3ccccc3-c3nc4ccccc4s3)CC2)c(C)c1` the value was -15.3%; for `CCCNC(=O)CCn1cc(-c2ccc(OC)cc2)nc1CCN`, 10.4%.
Turning to `O=C(C1CC(=O)N(C2CCCCC2)C1)N1CCN(c2ccccc2)CC1` (centres undefined), the inhibition is 68.2%.
As for `O=c1oc2ccc(C#CC3(O)CCCCC3)cc2cc1-n1cc(-c2ccsc2)nn1`, the inhibition is -6.77%.
Regarding `Cc1ccc(C)c(OCCC(=O)Nc2cccc(S(=O)(=O)N3CCCC3)c2)c1`, the inhibition is -0.0535%.
For `O=C1CSC(c2cccc(F)c2)N1c1ccccc1F` (centres undefined), the inhibition was 91.3% (active).
On to `CCOc1cc(C(=S)N2CCOCC2)ccc1O`, for which the inhibition is 2.75%.
Next, `Cc1csc(NC(=O)C2=COCCO2)n1`: 1.03%.
Consider `O=C(NCCC1CCCCN1S(=O)(=O)c1ccccc1)C(=O)NCC1CCCO1` (centres undefined), for which the inhibition is -4.14%.
For `Nc1c(C(=O)Nc2ccc3c(c2)OCCO3)nnn1Cc1ccccc1`, the inhibition was -23.5%.
On to `CN1CCN(C(=O)c2ccc(-c3ccc(Br)cc3)o2)CC1`, for which the inhibition is 6.66%.
Next, `Clc1ccc2nc(CSc3ccccc3)cn2c1`: 98.9% (active).
Next, `CCOc1ccc(C(=O)Nc2cc(Cl)ccc2-n2cncn2)cc1OC`: -4.75%; `Cc1ccc(COC(=O)CN2C(=O)NC3(CCCC3)C2=O)cc1`: -0.909%; `O=c1[nH]nc(CSCc2ccccc2Cl)[nH]1`: -8.43%.
In the case of `O=C(COC(=O)C1CC2CCCC(C1)C2=O)NC(=O)c1ccccc1` (centres undefined), the inhibition is 1.09%.
In the case of `CN(Cc1ccc(F)cc1)C(=O)CN1C(=O)c2ccccc2S1(=O)=O`, the inhibition is 1.6%.
For the molecule `O=C(CSc1nc2ccccc2c(=O)n1-c1ccccc1F)N1CCOCC1`, the inhibition is -2.73%.
Regarding `N#Cc1c(-c2ccccc2)nc(SCc2cccc(C(F)(F)F)c2)[nH]c1=O`, the inhibition is 86.8% (active).
Turning to `Cc1ccc(C)c(S(=O)(=O)N2CCN(c3ncnc4sccc34)CC2)c1`, the inhibition was -13.7%.
In the case of `C=CCc1cc(S(=O)(=O)c2ccc(O)c(CC=C)c2)ccc1O`, the inhibition is 87.7% (active).
Consider `Cc1c(NC(=O)CN(C)CC(=O)Nc2ccc(F)c(F)c2F)c(=O)n(-c2ccccc2)n1C`, for which the inhibition is -2.04%.

These data come from PubChem BioAssay AID485317 (Broad Institute, 2010).
